Holding throughout (type): functional
The target of experiment [1] is Solute carrier family 2, facilitated glucose transporter member 1 (Homo sapiens) (UniProt P11166). The experiment is described as follows: ST_JUDE_LEISH: Cytotoxicity at 2uM final concentration against transgenic Leishmania Mexicana promastigotes LmGLUT1 that are glucose transport deficient and complemented with the human glucose transporter GLUT1. Activity is measured by DNA content using SYBR green in vitro.

The target of experiment [2] is Hexose transporter 1 (Plasmodium falciparum) (UniProt O97467). The experiment is described as follows: ST_JUDE_LEISH: Cytotoxicity at 2uM final concentration against transgenic Leishmania Mexicana promastigotes LmPfHT that are glucose transport deficient and complemented with the Plasmodium falciparum hexose transporter. Activity is measured by DNA content using SYBR green in vitro.

The target in experiment [3] is Glucose transporter (Leishmania mexicana) (UniProt O61059). The experiment is described as follows: ST_JUDE_LEISH: Cytotoxicity at 2uM final concentration against transgenic Leishmania Mexicana promastigotes LmGT2 that are glucose transport deficient and complemented with the L. Mexicana glucose transporter 2. Activity is measured by DNA content using SYBR green in vitro.

Solute carrier family 2, facilitated glucose transporter member 1 (Homo sapiens), sequence (P11166 whole entry): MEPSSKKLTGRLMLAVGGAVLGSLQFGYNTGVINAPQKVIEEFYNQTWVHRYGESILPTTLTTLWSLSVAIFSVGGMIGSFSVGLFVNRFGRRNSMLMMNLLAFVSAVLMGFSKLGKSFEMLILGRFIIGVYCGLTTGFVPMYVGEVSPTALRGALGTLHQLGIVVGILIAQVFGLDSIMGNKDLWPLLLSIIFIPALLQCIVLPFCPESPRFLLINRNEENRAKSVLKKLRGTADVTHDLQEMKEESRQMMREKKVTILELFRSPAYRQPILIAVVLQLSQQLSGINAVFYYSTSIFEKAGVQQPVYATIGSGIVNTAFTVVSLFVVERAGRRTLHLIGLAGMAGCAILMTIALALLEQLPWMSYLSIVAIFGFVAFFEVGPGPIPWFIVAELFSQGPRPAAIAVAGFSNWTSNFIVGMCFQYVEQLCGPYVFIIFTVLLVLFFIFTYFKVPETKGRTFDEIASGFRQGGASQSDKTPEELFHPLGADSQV

In the case of `COc1ccc2ncc(F)c(CCN3CC[C@@H](CNCc4nc5c(cc4C)SCC(=O)N5)C3)c2n1`, the inhibition in experiment [1] worked out at 3.29%; in experiment [2], 3.35%; in experiment [3], 0.49%.

For `Cc1nnc2c(NC(=O)NC3CCCC3)cc3ccc(-c4cccc(CN(C)C)c4)cc3n12`, the inhibition in experiment [1] turned out to be 2.19%; in experiment [2], 2.6%; in experiment [3], 0.64%.

Consider `CC[C@H](NC(=O)c1c(CN2CCC(N3CCCCC3)CC2)c(-c2ccccc2)nc2cc(O)ccc12)c1ccccc1`, for which the inhibition in experiment [1] is -0.16%; in experiment [2], -0.44%; in experiment [3], 1.08%.

For the molecule `COC(=O)c1ccc(CN2CCC(N(Cc3cccc(Oc4ccccc4)c3)S(=O)(=O)c3ccc(NC(C)=O)cc3)CC2)cc1`, the inhibition in experiment [1] was 0.23%; in experiment [2] it was 0.78%; in experiment [3] it was 0.32%.

As to `COc1ccc(C=Cc2cc(=N)c3ccccc3[nH]2)cc1Br`, the inhibition in experiment [1] came out at 1.57%; in experiment [2], 2.29%; in experiment [3], 1.29%.

As for `Cc1noc(C)c1-c1cccc(CNCc2ccc(-c3cccc(-c4nc5cc(C(F)(F)F)ccc5[nH]4)c3)cc2)c1`, the inhibition is -0.48% in experiment [1], 1.3% in experiment [2] and 1.67% in experiment [3].

Consider `CCOC(=O)c1cn(CC)c2cc(F)c(OC3CC4CCC3(C)C4(C)C)cc2c1=O` (stereo not drawn), for which the inhibition in experiment [1] was -1.86%; in experiment [2], -1.79%; in experiment [3], -3.18%.

Regarding `CN1CCN(c2ccnc3cc4c(cc23)N(C(=O)Nc2ccc(-c3ccncc3)c3ccccc23)CC4)CC1`, the inhibition in experiment [1] stood at 3.02%; in experiment [2], 2.26%; in experiment [3] it was 3.35%.

Take `N=C(NCCc1ccc(Cl)cc1)c1ccc(Cl)c(Cl)c1`: the inhibition in experiment [1] came out at 2%; in experiment [2] it was 2.64%; in experiment [3], 1.15%.

Regarding `O=S(=O)(c1cc(Cl)c(Cl)cc1Cl)N1CCCCC(c2ccc(C(F)(F)F)cc2)=N1`, the inhibition is -0.66% in experiment [1], 0.43% in experiment [2] and 0.91% in experiment [3].

On to `O=C(/C=C/c1ccc(Cl)c(Cl)c1)NCC1CCN(Cc2ccc(O)cc2)CC1`, for which the inhibition came out at 69.6% in experiment [1], 57.8% in experiment [2] and 46.2% in experiment [3].

For `O=C(C=Cc1ccc(F)cc1)NC1CCC(CCN2CCc3ccc(-c4cnccn4)cc3CC2)CC1` (stereo not drawn), the inhibition in experiment [1] was 0.54%; in experiment [2], -0.24%; in experiment [3], 1.49%.

Consider `O=C(Nc1ccc(Br)c(C(F)(F)F)c1)c1cccc([N+](=O)[O-])c1`, for which the inhibition was 3.35% in experiment [1], 2.2% in experiment [2] and -0.11% in experiment [3].

As for `Nc1ccnc(N2CCC(CCOc3cc(C(F)(F)F)nc4c(C(F)(F)F)cccc34)CC2)c1`, the inhibition in experiment [1] was found to be 25.6%; in experiment [2], 43.4%; in experiment [3] it was 10.2%.

In the case of `CN1CCN(CCCCCNc2c3ccccc3nc3ccccc23)CC1`, the figures for the inhibition in experiment [1], in experiment [2] and in experiment [3] were 28%, 21.1% and 17.9%, respectively.

In the case of `CCOc1cc2ncnc(Nc3cc(Cl)c(Cl)c(Cl)c3)c2cc1OCC`, the inhibition in experiment [1] amounted to 0.38%; in experiment [2], 1.95%; in experiment [3] it was 1.59%.

For the molecule `c1ccc2ncc(CNCCCCCCCCNCc3cnc4ccccc4c3)cc2c1`, the inhibition in experiment [1] was -0.67%; in experiment [2] it was -0.08%; in experiment [3], 0.09%.

For the molecule `CCc1ccc(C(=O)Nc2cccc(CN3CCCN(Cc4ccc(O)cc4)CC3)c2)cc1`, the inhibition in experiment [1] was 2.88%; in experiment [2], -2.75%; in experiment [3], 3.01%.

As to `COc1c(Br)cc(Br)cc1C(C)=O`, the inhibition in experiment [1] is 3.62%; in experiment [2], 3.58%; in experiment [3], -0.79%.

For the molecule `O=C(C=Cc1ccc(Cl)c(Cl)c1)NCCCCCN1CCC(CCCNC(=O)/C=C/c2ccccc2)CC1`, the inhibition in experiment [1] is 3.12%; in experiment [2], 2.68%; in experiment [3], 1.62%.

As to `O=C(NC1CCN(Cc2ccccc2)CC1)c1ccc(-c2nc3cc(F)c(F)cc3[nH]2)s1`, the inhibition in experiment [1] came out at 3.16%; in experiment [2], 3.84%; in experiment [3], 5.72%.

Regarding `COc1ccc(CN2CCCN(Cc3cccc(C(=O)Nc4ccc(C)c(F)c4)c3)CC2)cc1`, the figures for the inhibition in experiment [1], in experiment [2] and in experiment [3] were 0.27%, -1.26% and 1.49%, respectively.

Regarding `O=C(NCc1ccco1)c1ccc(CN2CCN(C(c3ccccc3)c3ccccc3)CC2)cc1`, the inhibition in experiment [1] was determined as 7.85%; in experiment [2], 6.41%; in experiment [3], 4.79%.

Regarding `CC(NC(=O)c1ccc(O)c(-c2ccc(Cl)c(Cl)c2)c1)C(=O)NCCN1CCCC1` (stereo not drawn), the results for the inhibition in experiment [1], in experiment [2] and in experiment [3] were 7.43%, 6.16% and 4.25%, respectively.

Turning to `Nc1nc(N)c2c(n1)CCc1cc(Br)ccc1-2`, the inhibition in experiment [1] came out at 1.65%; in experiment [2], 4.52%; in experiment [3], 2.4%.

With `O=C(Nc1cccc(CN2CCCN(Cc3ccccc3)CC2)c1)c1ccc(Cl)c(Cl)c1`, the inhibition in experiment [1] is 4.45%; in experiment [2], 3.88%; in experiment [3], -5.96%.

With `Cc1cc2ncn(-c3ccnc(N4CCN(CCCN5CCCC5)CC4)n3)c2cc1C`, the inhibition stood at 4.77% in experiment [1], 3.43% in experiment [2] and 2.01% in experiment [3].

As to `COc1ccc2ncc(F)c(CCN3CC(O)C(CNCc4ccc5oc(=O)ccc5c4)C3)c2n1` (stereo not drawn), the results for the inhibition in experiment [1], in experiment [2] and in experiment [3] were 8.17%, 6.29% and 5.19%, respectively.

`COc1ccc(Cl)cc1NC(=O)C(C)N1CCN(S(=O)(=O)c2ccccc2F)CC1` (stereo not drawn): the inhibition in experiment [1] came out at 4.36%; in experiment [2], 3.53%; in experiment [3], 3.44%.

With `Cc1cc2ncn(-c3nccc(NCc4cccnc4)n3)c2cc1C`, the inhibition is 4.32% in experiment [1], 4.68% in experiment [2] and 2.17% in experiment [3].

As for `Cc1ccc(CNC(=O)[C@H](Cc2ccccc2)Nc2ccnc(NCC3CCCCC3)n2)cc1`, the inhibition turned out to be 7.85% in experiment [1], 4.83% in experiment [2] and 3.01% in experiment [3].

Regarding `CC(C)C[C@@H](/C=N/N1CCOC1=O)NC(=O)[C@H](CC(C)C)NC(=O)c1ccc(F)cc1`, the inhibition in experiment [1] was 7.39%; in experiment [2], 11.5%; in experiment [3], 6.1%.

In the case of `CN1CCC(C(=O)N(Cc2ccc(-c3ccc(CNCCc4ccccc4)cn3)cc2)C2CCN(Cc3ccccc3)CC2)CC1`, the inhibition in experiment [1] is 0.71%; in experiment [2], 1.1%; in experiment [3], -0.74%.

Turning to `N#Cc1cc(C(=O)c2cc(Br)ccc2O)cn(-c2cc(Cl)cc(Cl)c2)c1=O`, the inhibition in experiment [1] was -3.11%; in experiment [2], 0.39%; in experiment [3], -3.61%.

For the molecule `Cc1ccc(CNC(=O)[C@H](CCCN)Nc2nc(Nc3ccccc3)ncc2C)cc1`, the inhibition came to 1.37% in experiment [1], 0.93% in experiment [2] and 1.15% in experiment [3].

As for `CCCc1ccccc1Nc1nc(C)cc(N(CC)CCCN2CCCCC2)n1`, the inhibition in experiment [1] came to 5.33%; in experiment [2], 5.19%; in experiment [3], 5.53%.

By inhibition is commonly meant the drop in the measured response relative to a control, in per cent.

The values above are taken from ChEMBL document CHEMBL3433997, “St. Jude Leishmania screening dataset” (2016).
